Results: PubChem BioAssay (Tox21)
Results filed as inconclusive are left out. Active and inactive are the calls of the source. Calls come from the whole dose curve; as a rule, active = well fitted curve in the direction sought with a large enough effect in the repeat runs; inconclusive = weak or mixed curves; inactive = no such curve, though single readings can be large; an effect the other way counts as inactive or inconclusive.

How the values were obtained:
[1] = qHTS RealTime-Glo MT Cell Viability Assay in HepG2 cells - 24 hour (AID 1224867); note: nearly all actives have a fitted effect of over 50% in size
Summary of the method: (§1)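 HepG2 suspension premixed with RealTime-Glo reagents is plated at 600 cells per well and left 5 h at 37 C/5% CO2. Compounds in DMSO then go in, and bioluminescence reflecting viable cell number is recorded over 40 h.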

[2] = qHTS RealTime-Glo MT Cell Viability Assay in HEK293 cells - 32 hour (AID 1224868); note: top concentration of the series differs between compounds; nearly all actives have a fitted effect of over 50% in size
Summary of the method: (§2)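 Reads taken at 0, 8, 16, 24, 32 and 40 h from the same wells. HEK293 cells (600/well) carried RealTime-Glo reagents from seeding, with compound added after a 5 h settle at 37 C.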

[3] = A CellTox Green Cytotoxicity Assay to monitor cytotoxicity in HEK293 cells - 0 hour (AID 1224869); note: nearly all actives have a fitted effect of over 50% in size
Summary of the method: (§3)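 Fluorescence intensity, read at 0, 8, 16, 24, 32 and 40 h of compound treatment, reflected dye binding to DNA of dead HEK293 cells; compounds (23 nL, DMSO) were added 5 h after plating cells with reagent.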

[4] = qHTS RealTime-Glo MT Cell Viability Assay in HepG2 cells - 40 hour (AID 1224870); note: nearly all actives have a fitted effect of over 50% in size
Summary of the method: (§4)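 HepG2 cells (600/well) mixed with RealTime-Glo MT reagent, settled 5 h at 37 C/5% CO2 before compound addition. Nonlytic NanoLuc luminescence from viable-cell prosubstrate reduction read repeatedly during 40 h treatment at 37 C.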

[5] = A CellTox Green Cytotoxicity Assay to monitor cytotoxicity in HEK293 cells - 40 hour (AID 1224871); note: nearly all actives have a fitted effect of over 45% in size
Summary of the method: as §3

[6] = qHTS RealTime-Glo MT Cell Viability Assay in HEK293 cells - 16 hour (AID 1224872)
Summary of the method: as §2

[7] = qHTS RealTime-Glo MT Cell Viability Assay in HepG2 cells - 8 hour (AID 1224873); note: nearly all actives have a fitted effect of over 55% in size
Summary of the method: as §4

[8] = qHTS RealTime-Glo MT Cell Viability Assay in HEK293 cells - 40 hour (AID 1224874); settings: RealTime-Glo luminescence, active compounds read low; note: nearly all actives have a fitted effect of over 50% in size
Summary of the method: (§5)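 Viable HEK293 cells reduce a cell-permeant prosubstrate; the product diffuses out and is consumed by NanoLuc in the medium to give light. Compounds went in after a 5 h incubation and plates were read over the treatment course.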

[9] = A CellTox Green Cytotoxicity Assay to monitor cytotoxicity in HEK293 cells - 24 hour (AID 1224875); note: series mostly up to about 77 µM; nearly all actives have a fitted effect of over 45% in size
Summary of the method: as §3

[10] = A CellTox Green Cytotoxicity Assay to monitor cytotoxicity in HepG2 cells - 16 hour (AID 1224876); note: nearly all actives have a fitted effect of over 45% in size
Summary of the method: (§6)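 Using 1536-well format, dye-containing HepG2 suspension was seeded, allowed 5 h at 37 C/5% CO2, dosed by pintool with compounds, positive and negative controls, and imaged for fluorescence across 40 h.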

[11] = qHTS RealTime-Glo MT Cell Viability Assay in HepG2 cells - 32 hour (AID 1224877); note: nearly all actives have a fitted effect of over 55% in size
Summary of the method: as §1

[12] = A CellTox Green Cytotoxicity Assay to monitor cytotoxicity in HepG2 cells - 24 hour (AID 1224878); note: nearly all actives have a fitted effect of over 45% in size
Summary of the method: as §6

[13] = A CellTox Green Cytotoxicity Assay to monitor cytotoxicity in HepG2 cells - 40 hour (AID 1224879); note: nearly all actives have a fitted effect of over 40% in size
Summary of the method: as §6

[14] = qHTS RealTime-Glo MT Cell Viability Assay in HEK293 cells - 0 hour (AID 1224880)
Summary of the method: as §5

[15] = A CellTox Green Cytotoxicity Assay to monitor cytotoxicity in HEK293 cells - 32 hour (AID 1224881); note: nearly all actives have a fitted effect of over 40% in size
Summary of the method: as §3

[16] = A CellTox Green Cytotoxicity Assay to monitor cytotoxicity in HepG2 cells - 0 hour (AID 1224882); note: nearly all actives have a fitted effect of over 35% in size
Summary of the method: as §6

[17] = A CellTox Green Cytotoxicity Assay to monitor cytotoxicity in HepG2 cells - 32 hour (AID 1224883); note: nearly all actives have a fitted effect of over 50% in size
Summary of the method: as §6

[18] = A CellTox Green Cytotoxicity Assay to monitor cytotoxicity in HEK293 cells - 8 hour (AID 1224884); note: nearly all actives have a fitted effect of over 35% in size
Summary of the method: as §3

[19] = qHTS RealTime-Glo MT Cell Viability Assay in HepG2 cells - 16 hour (AID 1224885); note: nearly all actives have a fitted effect of over 50% in size
Summary of the method: as §1

[20] = qHTS RealTime-Glo MT Cell Viability Assay in HEK293 cells - 24 hour (AID 1224886)
Summary of the method: as §2
% is set by controls: 0 for no effect and ±100 for the full control effect.

CC(=O)c1ccc(O)c(C(N)=O)c1
inactive: outcome [1] | outcome [2] | outcome [3] | outcome [4] | Potency [5] | outcome [6] | outcome [7] | max response [8] 2.03% | Potency [9] | Potency [10] | outcome [11] | Potency [12] | Potency [13] | Potency [14] | Potency [15] | Potency [16] | Potency [17] | Potency [18] | outcome [19] | outcome [20]

CC(C)(C)NCC(O)COc1cccc2c1CCC(=O)N2 (configuration not stated)
inactive: outcome [1] | outcome [2] | outcome [3] | outcome [4] | Potency [5] | outcome [6] | outcome [7] | max response [8] 5.27% | Potency [9] | Potency [10] | outcome [11] | Potency [12] | Potency [13] | Potency [14] | Potency [15] | Potency [16] | Potency [17] | Potency [18] | outcome [19] | outcome [20]

O=CN1CCCCC1
inactive: outcome [1] | outcome [2] | outcome [3] | outcome [4] | Potency [5] | outcome [6] | outcome [7] | max response [8] 1.3% | Potency [9] | Potency [10] | outcome [11] | Potency [12] | Potency [13] | Potency [14] | Potency [15] | Potency [16] | Potency [17] | Potency [18] | outcome [19] | outcome [20]

CC(C)=CCC/C(C)=C\C#N
inactive: outcome [1] | outcome [2] | outcome [3] | outcome [4] | Potency [5] | outcome [6] | outcome [7] | max response [8] 15.8% | Potency [9] | Potency [10] | outcome [11] | Potency [12] | Potency [13] | Potency [14] | Potency [16] | Potency [17] | Potency [18] | outcome [19] | outcome [20]

CO/N=C(\C(=O)O)c1csc(NC(=O)CCl)n1
inactive: outcome [1] | outcome [2] | outcome [3] | outcome [4] | Potency [5] | outcome [6] | outcome [7] | max response [8] 0.384% | Potency [9] | Potency [10] | outcome [11] | Potency [12] | Potency [13] | Potency [14] | Potency [15] | Potency [16] | Potency [17] | Potency [18] | outcome [19] | outcome [20]

CC(=O)OC1CCC(C(C)(C)C)CC1 (configuration not stated)
inactive: outcome [1] | outcome [2] | outcome [3] | outcome [4] | Potency [5] | outcome [6] | outcome [7] | max response [8] 0.815% | Potency [9] | Potency [10] | outcome [11] | Potency [12] | Potency [13] | Potency [14] | Potency [16] | Potency [17] | Potency [18] | outcome [19] | outcome [20]

O=C(O)Cc1c(Cl)ccc(Cl)c1Cl
inactive: outcome [1] | outcome [2] | outcome [3] | outcome [4] | Potency [5] | outcome [6] | outcome [7] | max response [8] 2.56% | Potency [9] | Potency [10] | outcome [11] | Potency [12] | Potency [13] | Potency [14] | Potency [15] | Potency [16] | Potency [17] | Potency [18] | outcome [19] | outcome [20]

BrCCOc1ccccc1
inactive: outcome [1] | outcome [2] | outcome [3] | outcome [4] | Potency [5] | outcome [6] | outcome [7] | max response [8] -4.49% | Potency [9] | Potency [10] | outcome [11] | Potency [12] | Potency [13] | Potency [14] | Potency [15] | Potency [16] | Potency [17] | Potency [18] | outcome [19] | outcome [20]

NS(=O)(=O)c1cc2c(cc1C(F)(F)F)NCNS2(=O)=O
inactive: outcome [1] | outcome [2] | outcome [3] | outcome [4] | Potency [5] | outcome [6] | outcome [7] | max response [8] 14.4% | Potency [9] | Potency [10] | outcome [11] | Potency [12] | Potency [13] | Potency [14] | Potency [15] | Potency [16] | Potency [17] | Potency [18] | outcome [19] | outcome [20]

CC12CCCC=C1C(=O)OC2=O (configuration not stated)
inactive: outcome [1] | outcome [2] | outcome [3] | outcome [4] | Potency [5] | outcome [6] | outcome [7] | max response [8] 7.32% | Potency [9] | Potency [10] | outcome [11] | Potency [12] | Potency [13] | Potency [14] | Potency [15] | Potency [16] | Potency [17] | Potency [18] | outcome [19] | outcome [20]

Cc1nc2ccc(Cl)cc2[nH]1
inactive: outcome [1] | outcome [2] | outcome [3] | outcome [4] | Potency [5] | outcome [6] | outcome [7] | max response [8] 7.55% | Potency [9] | Potency [10] | outcome [11] | Potency [12] | Potency [13] | Potency [14] | Potency [15] | Potency [16] | Potency [17] | Potency [18] | outcome [19] | outcome [20]

CCOC(=O)CN1CCCC1=O
inactive: outcome [1] | outcome [2] | outcome [3] | outcome [4] | Potency [5] | outcome [6] | outcome [7] | max response [8] 0.653% | Potency [9] | Potency [10] | outcome [11] | Potency [12] | Potency [13] | Potency [14] | Potency [15] | Potency [16] | Potency [17] | Potency [18] | outcome [19] | outcome [20]

CCOC(=O)c1ccc(N(C)C)cc1
inactive: outcome [1] | outcome [2] | outcome [3] | outcome [4] | Potency [5] | outcome [6] | outcome [7] | max response [8] -8.74% | Potency [9] | Potency [10] | outcome [11] | Potency [12] | Potency [13] | Potency [14] | Potency [16] | Potency [17] | Potency [18] | outcome [19] | outcome [20]
